# Bioassay records from PubChem.
# IL1B secr inh: inflammasome signaling inhibition, IL-1 beta readout. 360,000 tested, 4.7% active. AID 743279. THP-1 LPS/ATP IL-1B secretion, AlphaLISA, 16 h; stronger effect = lower value. activity change, % at 57.5 µM; in the data active means activity change below about -50%; inconclusive means mostly about -30% to -49%
#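 THP-1 cells pretreated 1 hr with compounds (up to 57.5 uM final), then stimulated with LPS (250 ng/mL final) plus ATP (1.25 mM final); secreted IL-1B measured by AlphaLISA after 16 hr, decreased signal indicating inhibition.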
# DT40 TDP1 no CPT: qHTS for Inhibitors of human tyrosyl-DNA phosphodiesterase 1 (TDP1): qHTS in cells in absence of CPT; AID 686978, 2013; DT40 Tdp1-/- hTDP1 cells, no CPT, ATP luminescence, 48 h; 420,000 tested, 15% active; Potency, µM (top dose mostly 46.2 µM), for the others: at the top dose activity change, negative = growth inhibition, actives largely listed as inhibitors; further: potency means the concentration at half of the fitted maximal effect; nearly all actives have a fitted effect of over 55% in size
#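 Cells were dispensed at 400 per well, compounds added by pin tool, plates incubated ≥48 hr at 37 °C, then CellTiter-Glo added for 30 min at room temperature before luminescence reading. Line: DT40 Tdp1-/- complemented with hTDP1; camptothecin omitted.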
# TDP1 cell CPT: growth inhibition of DT40 Tdp1-/-;hTDP1 cells with camptothecin (screen for TDP1 inhibitors); Potency, µM (series often up to 46.2 µM), for the others: at the highest dose activity change, negative = growth inhibition, hits mostly inhibitors; AID 686979; 420,000 tested, 12% active; chicken DT40 Tdp1-/-;hTDP1 cells + 20 nM CPT, ATP luminescence, 48 h; further: potency means the concentration at half of the fitted maximal effect; nearly all actives have a fitted effect of over 55% in size
#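 Cell growth measured by CellTiter-Glo luminescence after a minimum 48 h, 37 C compound exposure with 20 nM CPT in Tdp1-knockout DT40 cells stably expressing hTDP1, seeded 400/well; qHTS titration format.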
# HT1080 IDH1KD tx: kills HT-1080 cells with IDH1 knockdown; Potency, µM (series often up to 46.1 µM), for the others: at the highest dose activity, negative = toxicity, most hits filed as cytotoxic; 360,000 tested, 2% active; HT-1080 IDH1 knockdown viability, ATP luminescence, 48 h;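 further: potency means the concentration at half of the fitted maximal effect; 0% = DMSO wells and -100% = cell-free medium wells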
#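 In this qHTS, HT-1080 cells depleted of IDH1 are exposed for 48 h at 37 °C to compound titrations. Toxicity is scored from CellTiter-Glo luminescence, with DMSO as full viability and medium alone as none.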
# HT1080-NT tox: kills 2HG-producing HT-1080-NT fibrosarcoma cells | 360,000 tested, 1.6% active | HT-1080-NT fibrosarcoma viability, CellTiter-Glo ATP luminescence, 48 h | Potency, µM (titrated, usually from 46.1 µM), for inactives: top-dose activity, negative = less viability, hits mostly cytotoxic;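 further: NT is the 2HG producing partner of a matched IDH1 knockdown line; potency means the concentration at half of the fitted maximal effect; 0% = DMSO-treated cells and -100% = media-only wells without cells; nearly all actives have a fitted effect of over 55% in size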
#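 Luminescent CellTiter-Glo readout after 48 hours of compound exposure at 37 degrees C defined viability of HT-1080-NT cells. Activity was normalized to DMSO wells and cell-free media wells; concentration-response curves were fitted and assigned curve classes.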
# Numbers without * were called inactive; ? = inconclusive; / = not tested or not shown. Most compounds without a hit are left out; they make up all but 19% or so of the library. Unless noted, the call rests on the fitted dose curve; in most records, active means well fitted curve in the direction sought with a large enough effect; inconclusive means small, poorly fitted or top-dose-only effect, or another doubt; inactive means no such curve, though single readings can be large; an effect the other way counts as inactive or inconclusive. Unless noted, on the % scale 0 is the no-effect control and ±100 the full control effect.
SMILES,IL1B secr inh,DT40 TDP1 no CPT,TDP1 cell CPT,HT1080 IDH1KD tx,HT1080-NT tox
COc1ccc2cc(C(=O)C3CCCN(C(=O)c4cnn(C(C)C)c4)C3)ccc2c1 (configuration not stated),14,?,26µM*,-2%,2%
CCC(C)N(CCNC(=O)c1ccc2c(c1)NC(=O)c1ccccc1S2)C1CCCCC1 (configuration not stated),-86*,2.9µM*,15µM*,?,?
CCCCCCCNC1=CC(=O)CC(c2ccccc2)C1 (configuration not stated),63,5.8µM*,6.5µM*,16µM*,?
Cc1cc(C(=O)OCC(=O)N(C)c2c(N)n(Cc3ccccc3)c(=O)[nH]c2=O)c(C)n1-c1ccccc1,-55*,-26%,?,-5%,-7%
CCCN1C(=O)/C(=C/c2ccc3c(c2)OCO3)NC1=S,3,-19%,-11%,-2%,-1%
Cc1ccccc1CC1(CO)CCCN(Cc2nc(-c3cccs3)oc2C)C1 (configuration not stated),-4,21µM*,?,?,?
CCSc1nnc(NC(=O)CSc2nc(CC)nc3c2c(=O)n(C)c(=O)n3C)s1,-6,15µM*,16µM*,1%,-2%
Cc1sc2ncnc(N=Nc3c(O)[nH]c4ccccc34)c2c1C,32,23µM*,-8%,2%,8%
Cc1ccc(C(=O)c2cn(Cc3ccccc3C)c3nc(C)ccc3c2=O)cc1,/,21µM*,21µM*,/,/
O=S1(=O)CC(N2CCN(CCO)CC2)CN1CCc1ccccc1 (configuration not stated),-7,10%,4%,13%,11%
CCOc1ccc2nc(NC(=O)CCC(=O)c3cccs3)sc2c1,0,-17%,-15%,-10%,-6%
CCOc1cc(C2NC(=O)NC2=O)ccc1O (configuration not stated),-3,-8%,2%,12%,21%
O=C(Cc1cccc2ccccc12)N/N=C/c1ccc(F)cc1,22,?,?,-35%,-29%
COC(=O)c1ccc(/C=C(\C#N)c2ccccn2)cc1,25,?,?,-12%,-1%
COc1ccccc1CC(=O)Nc1ccc2nc(Nc3cccc(Cl)c3)cc(C)c2c1,/,16µM*,21µM*,/,/
CCC1CCCCN1C(=S)NC1CCCCC1 (configuration not stated),-13,?,?,22%,14%
N#Cc1c(NC(=O)CSc2nc(-c3ccccc3)cc(C(F)(F)F)n2)sc2c1CCC2,-13,?,-19%,12%,16%
COC(=O)c1ccc(COc2ccc(/C=C(\C#N)c3nc4ccccc4[nH]3)cc2OC)o1,0,5.8µM*,7.3µM*,3%,0%
COC1C=CC=C(C)C(=O)NC2=CC(=O)C(N)=C(CC(C)CC(OC)C(O)C(C)C=C(C)C1OC(N)=O)C2=O (configuration not stated),-92*,0.18µM*,0.16µM*,0.041µM*,?
COC(=O)c1ccc(NC(=O)C(=O)c2c[nH]c3ccccc23)cc1,10,-18%,-1%,7%,4%
Cc1ccc(C)c(S(=O)(=O)c2nnn3c2nc(Nc2ccc(C)c(C)c2)c2sccc23)c1,/,-13%,0%,/,/
CN(C)c1ccc(C(CNS(=O)(=O)c2ccccc2)N2CCc3ccccc32)cc1 (configuration not stated),/,-26%,?,/,/
CN(Cc1ccccc1)C(=O)c1[nH]cnc1C(=O)Nc1nccs1,-19,-7%,?,7%,12%
CC1CN(S(=O)(=O)c2cccc(C(=O)Nc3cc(Cl)ccc3N3CCOCC3)c2)CC(C)O1 (configuration not stated),-22,15µM*,?,-19%,-26%
COc1cc(CC(=O)NC(c2ccccc2)c2ccccc2)cc(OC)c1OC,28,13µM*,15µM*,11%,3%
COc1ccc(-c2nonc2NC(=O)c2oc3ccccc3c2C)cc1OC,0,-16%,-25%,-9%,-7%
